In PubChem BioAssay (Tox21):
Records with an inconclusive call do not appear. A call without a number means that no potency is given here. Values without a mark were called inactive. Activity calls are given as the source filed them. The call rests on the fitted dose curve; in most records, active means well fitted curve in the direction sought with a large enough effect in the repeat runs; inconclusive means weak or mixed curves; inactive means no such curve, though single readings can be large; an effect the other way counts as inactive or inconclusive.

Columns and labels:
[1] = qHTS assay to identify small molecule antagonists of the glucocorticoid receptor (GR) signaling pathway - cell viability counter screen (AID 720693); further: nearly all actives have a fitted effect of over 55% in size
[2] = qHTS assay for identifying genotoxic compounds that show differential cytotoxicity against isogenic chicken DT40 cell lines with known DNA damage response pathways - wild type cell line (AID 743012); further: nearly all actives have a fitted effect of over 60% in size; further: potency means the concentration at half of the fitted maximal effect
In short: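 Cells (DT40 wild type, 300/well) are treated with DMSO-dissolved compounds after a ~0.5 h pre-incubation and kept 40 h at 37 C/5% CO2. Viability is then measured by CellTiter-Glo luminescence following 30 min at room temperature.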

[3] = qHTS assay for identifying genotoxic compounds that show differential cytotoxicity against isogenic chicken DT40 cell lines with known DNA damage response pathways - Rev3 mutant cell line (AID 743014); further: nearly all actives have a fitted effect of over 55% in size; further: potency means the concentration at half of the fitted maximal effect
[4] = qHTS assay for identifying genotoxic compounds that show differential cytotoxicity against isogenic chicken DT40 cell lines with known DNA damage response pathways - Rad54/Ku70 mutant cell line (AID 743015); further: nearly all actives have a fitted effect of over 60% in size; further: potency means the concentration at half of the fitted maximal effect
[5] = qHTS assay to identify small molecule antagonists of the androgen receptor (AR) signaling pathway - cell viability counter screen (AID 743033; further: nearly all actives have a fitted effect of over 45% in size)
[6] = qHTS assay to identify small molecule antagonists of the androgen receptor (AR) signaling pathway using the MDA cell line - cell viability counter screen (AID 743041; further: nearly all actives have a fitted effect of over 45% in size)
In short: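 Same-well cytotoxicity was assessed by CellTiter-Fluor in MDA-kb2 AR-luc cells after 16 h of compound treatment under R1881 agonism.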

| SMILES | outcome [1] | Potency [2] | Potency [3] | Potency [4] | Potency [5] | Potency [6] | viability change, negative = cytotoxic [1] | activity change, negative = cytotoxicity [2] | activity, negative = cytotoxicity [3] | activity change, negative = cytotoxicity [4] | activity change, negative = cytotoxicity [5] | viability change, negative = cytotoxic [6] |
| --- | --- | --- | --- | --- | --- | --- | --- | --- | --- | --- | --- | --- |
| C=CCCCCCCCCC=O | inactive | inactive | inactive | inactive | inactive | inactive |  |  |  |  |  |  |
| CCCCOCCOCCOCCCC | inactive | inactive | inactive | inactive | inactive | inactive |  |  |  |  |  |  |
| CCCCC(CC)COC(=O)c1ccccc1O (stereo not given) | inactive | inactive | inactive | inactive | inactive | inactive |  |  |  |  |  |  |
| Cc1ccc(C#N)cc1 | inactive | inactive | inactive | inactive | inactive | inactive |  |  |  |  |  |  |
| CC/C=C\CC/C=C/C(OCC)OCC | inactive | 43.3 µM (active) | 48.6 µM (active) | 61.1 µM (active) | inactive | inactive |  |  |  |  |  |  |
| NC(=O)c1ccc([N+](=O)[O-])cc1 | inactive | inactive | inactive | inactive | inactive | inactive |  |  |  |  |  |  |
| C=CCOCC(CC)(CO)COCC=C | inactive | inactive | inactive | inactive | inactive | inactive |  |  |  |  |  |  |
| CCc1ccc(O)c(OC)c1 | inactive | inactive | inactive | inactive | inactive | inactive |  |  |  |  |  |  |
| CN(C)CCCSc1ccccc1NC(=O)/C=C/c1ccccc1 | inactive | 26.6 µM (active) | 13.3 µM (active) | 29.8 µM (active) | inactive | inactive |  |  |  |  |  |  |
| C=COCC1CCC(CO)CC1 (stereo not given) | inactive | inactive | inactive | inactive | inactive | inactive |  |  |  |  |  |  |
| O=C1OC(=O)C2CCCCC12 (stereo not given) | inactive | inactive | inactive | inactive | inactive | inactive |  |  |  |  |  |  |
| CCOC(C)(C)C | inactive | inactive | inactive | inactive | inactive | inactive |  |  |  |  |  |  |
| Nc1c2c(nc3ccccc13)CCCC2O (stereo not given) | inactive | inactive | inactive | inactive | inactive | inactive |  |  |  |  |  |  |
| NCCCNCCSP(=O)(O)O | inactive | inactive | inactive | inactive | inactive | inactive |  |  |  |  |  |  |
| NC(CSCC(=O)O)C(=O)O (stereo not given) | inactive | inactive | inactive | inactive | inactive | inactive |  |  |  |  |  |  |
| O=C[C@H](O)[C@@H](O)[C@H](O)[C@H](O)CO | inactive | inactive | inactive | inactive | inactive | inactive |  |  |  |  |  |  |
| CN1C(=O)N(C)C(O)C1O (stereo not given) | inactive | inactive | inactive | inactive | inactive | inactive |  |  |  |  |  |  |
| O=Cc1cccc([N+](=O)[O-])c1 | inactive | inactive | inactive | inactive | inactive | inactive |  |  |  |  |  |  |
| O=c1cc(CO)occ1O | inactive | inactive | inactive | inactive | inactive | inactive |  |  |  |  |  |  |
| Cc1c(O)cccc1O | inactive | inactive | inactive | inactive | inactive | inactive |  |  |  |  |  |  |

| SMILES | outcome [1] | Potency [2] | Potency [3] | Potency [4] | Potency [5] | Potency [6] | viability change, negative = cytotoxic [1] | activity change, negative = cytotoxicity [2] | activity, negative = cytotoxicity [3] | activity change, negative = cytotoxicity [4] | activity change, negative = cytotoxicity [5] | viability change, negative = cytotoxic [6] |
| --- | --- | --- | --- | --- | --- | --- | --- | --- | --- | --- | --- | --- |
| NS(=O)(=O)c1ccccc1Cl | inactive | inactive | inactive | inactive | inactive | inactive |  |  |  |  |  |  |
| CCCc1cc(C(N)=S)ccn1 | inactive | inactive | inactive | inactive | inactive | inactive |  |  |  |  |  |  |
| O=C(O)CCCc1ccccc1 | inactive | inactive | inactive | inactive | inactive | inactive |  |  |  |  |  |  |
| CCOC(=O)CCC(C)=O | inactive | inactive | inactive | inactive | inactive | inactive |  |  |  |  |  |  |
| FC(F)OC(Cl)C(F)(F)F (stereo not given) | inactive | inactive | inactive | inactive | inactive | inactive |  |  |  |  |  |  |
| COC(=O)c1ccc(C)cc1C1=NC(C)(C(C)C)C(=O)N1 (stereo not given) | inactive | inactive | inactive | inactive | inactive | inactive |  |  |  |  |  |  |
| CCCCCOC(=O)CCCCC | inactive | inactive | inactive | inactive | inactive | inactive |  |  |  |  |  |  |
| Nc1cc(=O)[nH]c(N)n1 | inactive | inactive | inactive | inactive | inactive | inactive |  |  |  |  |  |  |
| CCOC(=O)CC(C)=O | inactive | inactive | inactive | inactive | inactive | inactive |  |  |  |  |  |  |
| OC[C@]1(O)OC[C@@H](O)[C@H](O)[C@@H]1O | inactive | inactive | inactive | inactive | inactive | inactive |  |  |  |  |  |  |
| N#Cc1ccc(C2CCCc3cncn32)cc1 (stereo not given) | inactive | inactive | inactive | inactive | inactive | inactive |  |  |  |  |  |  |
| C[C@@H]1CCN(C(=O)[C@H](CCCN=C(N)N)NS(=O)(=O)c2cccc3c2NC[C@H](C)C3)[C@@H](C(=O)O)C1 | inactive | inactive | inactive | inactive | inactive | inactive |  |  |  |  |  |  |
| CCC(C)S (stereo not given) |  |  |  |  |  |  | -1.32% [at 3.15 µM] | 25.1% [at 3.82 µM] | -7.66% [at 3.82 µM] | 19.5% [at 3.83 µM] | 6.76% [at 3.15 µM] | 8.95% [at 3.79 µM] |
| Oc1ccc(C2CNCCc3c2cc(O)c(O)c3Cl)cc1 (stereo not given) | inactive | inactive | inactive | inactive | inactive | inactive |  |  |  |  |  |  |
| CCOC(=O)c1ccc(C)cc1 | inactive | inactive | inactive | inactive | inactive | inactive |  |  |  |  |  |  |
| Cc1cc(O)cc2c1O[C@](C)(CCC[C@H](C)CCC[C@H](C)CCCC(C)C)CC2 | inactive | inactive | inactive | inactive | inactive | inactive |  |  |  |  |  |  |
| CC1=CC(C)C(C=O)CC1 (stereo not given) | inactive | inactive | inactive | inactive | inactive | inactive |  |  |  |  |  |  |
| O=C1CCCCCCCCCCCN1 | inactive | inactive | inactive | inactive | inactive | inactive |  |  |  |  |  |  |
| N[C@H](C(=O)O)c1ccc(O)cc1 | inactive | inactive | inactive | inactive | inactive | inactive |  |  |  |  |  |  |
| CCOC(=O)c1cccc(N)c1 | inactive | inactive | inactive | inactive | inactive | inactive |  |  |  |  |  |  |

| SMILES | outcome [1] | Potency [2] | Potency [3] | Potency [4] | Potency [5] | Potency [6] | viability change, negative = cytotoxic [1] | activity change, negative = cytotoxicity [2] | activity, negative = cytotoxicity [3] | activity change, negative = cytotoxicity [4] | activity change, negative = cytotoxicity [5] | viability change, negative = cytotoxic [6] |
| --- | --- | --- | --- | --- | --- | --- | --- | --- | --- | --- | --- | --- |
| CC[N+](C)(C)c1cccc(O)c1 | inactive | inactive | inactive | inactive | inactive | inactive |  |  |  |  |  |  |
| Cc1cccc(C)c1NC(=O)C(C)N (stereo not given) | inactive | inactive | inactive | inactive | inactive | inactive |  |  |  |  |  |  |
| CCO[Si](CCC1CCC2OC2C1)(OCC)OCC (stereo not given) | inactive | inactive | inactive | inactive | inactive | inactive |  |  |  |  |  |  |
| O=C(O)c1ccccc1OP(=O)(O)O | inactive | inactive | inactive | inactive | inactive | inactive |  |  |  |  |  |  |
| CCCCCCCCCCCCCCCCC | inactive | inactive | inactive | inactive | inactive | inactive |  |  |  |  |  |  |
| CC(C)c1cc2c(cc1S(=O)(=O)O)[C@@]1(C)CCC[C@@](C)(C(=O)O)[C@@H]1CC2 | inactive | inactive | inactive | inactive | inactive | inactive |  |  |  |  |  |  |
| CCCCCCCCS(=O)(=O)Cl | inactive | inactive | inactive | inactive | inactive | inactive |  |  |  |  |  |  |
| CC(C)CNCC(C)C | inactive | inactive | inactive | inactive | inactive | inactive |  |  |  |  |  |  |
| CC(C)CCCC(C)N (stereo not given) | inactive | inactive | inactive | inactive | inactive | inactive |  |  |  |  |  |  |
| OCCOc1ccc(OCCO)cc1 | inactive | inactive | inactive | inactive | inactive | inactive |  |  |  |  |  |  |
| CC(C)OC(=O)c1ccccc1 | inactive | inactive | inactive | inactive | inactive | inactive |  |  |  |  |  |  |
| Cn1c(N)c(N=O)c(=O)n(C)c1=O | inactive | inactive | inactive | inactive | inactive | inactive |  |  |  |  |  |  |
| NS(=O)(=O)c1cc(C(=O)O)cc(N2CCCC2)c1Oc1ccccc1 | inactive | inactive | inactive | inactive | inactive | inactive |  |  |  |  |  |  |
| Cn1cc(S(C)=O)c(=O)c2ccc(F)cc21 (stereo not given) | inactive | inactive | inactive | inactive | inactive | inactive |  |  |  |  |  |  |
| C/C=C(\C)C#N | inactive | inactive | inactive | inactive | inactive | inactive |  |  |  |  |  |  |
| C=CCS(=O)(=O)O | inactive | inactive | inactive | inactive | inactive | inactive |  |  |  |  |  |  |
| O=C1CCCC(=O)C1 | inactive | inactive | inactive | inactive | inactive | inactive |  |  |  |  |  |  |
| CN1CCCC1 | inactive | inactive | inactive | inactive | inactive | inactive |  |  |  |  |  |  |
| COC(C)(C)CCCC(C)CC=O (stereo not given) | inactive | inactive | inactive | inactive | inactive | inactive |  |  |  |  |  |  |
| COC(=O)CC(C)=O | inactive | inactive | inactive | inactive | inactive | inactive |  |  |  |  |  |  |
